# Publication PMC7826789 (International Journal of Molecular Sciences, 2021)
# Tested on: PDPK1
structure (smiles),measurement,value
CNc1nc(-c2ccc3c(N)n[nH]c3c2)cc(N2C[C@@H](C(=O)NC3CCCCC3)CC[C@H]2C)n1 [GSK2334470],Kinases covered,PDPK1
